MITF inh – MITF inhibitors, primary screen, biochemical, AlphaScreen, human. AlphaScreen MITF homodimerization, bead proximity signal. inhibition, % at 2.6 µM. hit rate 0.91% among 650,000; in the data active = inhibition above about 50%;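 note: 0% = vehicle wells with protein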
GPR151 activ – activators of human GPR151, primary screen, cell-based, PathHunter beta-arrestin, luminescence; activation, % at 11.2 µM; hit rate 1% among 650,000; AID 1508602, 2020; G-protein coupled receptor 151 (Homo sapiens), Q8TDV0; PathHunter beta-arrestin GPR151 cells; in the data active = activation above about 4.9%;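 note: 0% = median of compound wells and 100% = cells with positive control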
Target sequence (Q8TDV0 whole entry, looked up): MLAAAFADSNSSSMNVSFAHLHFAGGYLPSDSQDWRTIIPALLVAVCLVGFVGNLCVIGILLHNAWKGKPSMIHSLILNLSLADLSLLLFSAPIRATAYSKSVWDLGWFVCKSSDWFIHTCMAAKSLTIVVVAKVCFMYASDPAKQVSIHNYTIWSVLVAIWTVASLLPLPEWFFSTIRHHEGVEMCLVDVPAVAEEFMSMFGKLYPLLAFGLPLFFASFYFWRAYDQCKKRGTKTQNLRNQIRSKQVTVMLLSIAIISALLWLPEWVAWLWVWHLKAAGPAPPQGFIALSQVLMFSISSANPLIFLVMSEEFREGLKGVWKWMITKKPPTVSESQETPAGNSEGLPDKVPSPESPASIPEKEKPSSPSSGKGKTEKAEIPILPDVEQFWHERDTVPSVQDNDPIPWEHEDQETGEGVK
FBW7 act – FBW7 E3 ligase activators, primary screen, biochemical, AlphaScreen, human. F-box/WD repeat-containing protein 7 (Homo sapiens), Q969H0. AlphaScreen FBW7–phospho-cyclin E peptide binding, activator screen. normalized activity (activation), % at 26.1 µM. hit rate 0.13% among 650,000. AID 1259310, 2017; in the data active = normalized activity above about 1.9%;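 note: purified mutant Fbw7 with reduced substrate affinity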
TEAD-YAP block – TEAD-YAP interaction inhibition, primary screen, TEAD-YAP interaction inhibitor project, luminescence, HEK-TIYL cells; TEAD-Gal4/YAP UAS-luciferase luminescence; inhibition, % at 9.12 µM; hit rate 1.4% among 640,000; AID 1259422, 2018; in the data active = inhibition above about 32%;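 note: 0% = median of test compound wells and 100% = reference inhibitor wells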
MITF confirm – MITF inhibitors, retest of hits, confirmation, biochemical, AlphaScreen, triplicate. AID 1259372, 2018. shares compounds with MITF inh. hit rate 16% among 4,700. inhibition, % at 2.6 µM. AlphaScreen MITF homodimerization, biotin/His-MITF beads;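 active = inhibition above a cutoff derived from the DMSO control wells, cut at about 28% in these data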;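 note: 0% = MITF dimer wells with DMSO only; inhibitors lower the bead chemiluminescence by keeping MITF from dimerizing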
AS interf DR – AlphaScreen optical interference compounds, dose response, counter-screen, biochemical, HTS | shares compounds with MITF inh | AlphaScreen optical interference counterscreen, cell-free | IC50, µM | hit rate 6% among 480; call rule not given here
AlphaScreen intf2 – AlphaScreen optical interference compounds, counter-screen for MITF inhibitor project, biochemical, triplicate; inhibition, % at 2.6 µM; hit rate 7.6% among 4,700; LysRS AlphaScreen counterscreen, signal interference; shares compounds with MITF inh; AID 1259376, 2018;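 active = inhibition above a cutoff derived from the DMSO control wells, cut at about 30% in these data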
* = called active by the depositor; nt = not tested or not shown. In the library only some 3.4% were active in any assay of this set; here they are far more common.

SMILES	MITF inh	GPR151 activ	FBW7 act	TEAD-YAP block	MITF confirm	AlphaScreen intf2	others
Cc1cc(=O)[nH]c(N/N=C/c2cccc(Cl)c2Cl)n1	79.2*	-1.5	0.6	0.9	-2.7	6.6
O=C(CCCCCn1nnc2ccccc2c1=O)N1CCC(O)(c2cccc(C(F)(F)F)c2)CC1	74.2*	1.5	0.1	6.7	6.9	1.5
COc1ccc(CN2CCN(C(=O)c3ccc(F)cc3)CC2)cc1Br	51.4*	0.7	-0.2	-1.1	-1.6	10.3
CCOC(=O)c1ccc(NC(=O)CSc2nc3c(c(=O)n2-c2ccc(OCC)cc2)SCC3)cc1	3.0	0.4	0.0	-8.8	nt	nt
CC1CCC(C)C(N2C(=O)c3ccc(Oc4ccc5c(c4)C(=O)N(C4CC(C)CCC4C)C5=O)cc3C2=O)C1 (stereo unspecified)	-0.3	0.9	-0.1	1.0	nt	nt
C#CCN1C(=O)C(O)(CC(=O)c2ccc(CC)cc2)c2ccccc21 (stereo unspecified)	-26.6	-0.8	0.2	-1.1	nt	nt
CC1CN(CCOCCOc2cccc(Br)c2)CC(C)O1 (stereo unspecified)	35.1	-1.7	0.1	5.0	nt	nt
Cc1cccc(NC(=S)N(Cc2ccccc2)Cc2cccs2)c1	10.8	1.4	0.1	-10.9	nt	nt
O=C1CCC(CCNCc2cccnc2)N1CCc1ccc(Cl)cc1 (stereo unspecified)	13.6	-0.1	0.2	3.2	nt	nt
Clc1ccc(N2CCN(Cc3cccnc3)CC2)cc1	51.8*	-0.5	-0.1	-3.0	-2.3	8.0
CCN(CC)CCCNC(=S)Nc1ccc2nc(N3CCN(C)CC3)cc(C)c2c1	-0.3	0.0	0.1	2.1	nt	nt
O=C(Nc1ccccc1)c1nc[nH]c1C(=O)Nc1ccccc1	12.1	-0.1	-0.1	7.4	nt	nt
CC(=C/C(=O)O)/C=C/c1ccco1	68.0*	0.9	-0.1	-2.1	-25.3	-26.4
COc1cc(CN2CCN(Cc3ccccc3Br)CC2)cc2c1OCO2	73.2*	-1.0	-0.3	0.6	8.4	14.0
Cc1ccc(NCc2ccccn2)c(Br)c1	58.9*	-0.7	1.0	-58.0	10.1	16.2
Ic1ccc(OCCN2CCNCC2)cc1	62.6*	-0.8	-0.3	5.8	-18.2	-2.1
Cn1c(CN2CCOCC2)nc(=O)c2ccccc21	53.3*	0.1	0.0	-1.6	1.3	-6.0
O=C1N[C@@H](CC2CCCCC2)C(=O)N2CCN(C(=O)Nc3ccccc3)C[C@H]12	77.0*	-1.3	-0.2	7.3	70.3*	-10.4	AS interf DR=>6.48
CCc1nc2ccccc2c(NC(=O)CN2CCCC2)c1C	64.8*	1.3	0.2	8.1	-13.9	-2.8
O=C1C2CCCN2C(=O)N1c1ccc(Br)cc1 (stereo unspecified)	50.8*	0.4	0.1	-8.0	9.5	16.1
CCN1CCN(c2cc(C)c3ccc(OC)cc3n2)CC1	64.5*	0.8	-0.2	-2.0	1.2	7.3
COc1ccccc1N1CCN(CC(=O)c2ccc(F)cc2)CC1	68.9*	0.6	0.0	2.6	5.0	8.0
CSc1ccc2cc(CN[C@H]3CCCCNC3=O)c(N(C)C)nc2c1	8.7	0.5	-0.3	14.9	nt	nt
COc1cccc(CNCC(=O)Nc2ccc(N3CCCCCC3)cc2)c1	53.3*	-0.9	-0.3	2.2	10.4	24.0
COC(C(=O)Nc1ccccc1C(=O)O)c1ccccc1 (stereo unspecified)	11.7	-0.3	0.0	4.1	nt	nt
SMILES	MITF inh	GPR151 activ	FBW7 act	TEAD-YAP block	MITF confirm	AlphaScreen intf2	others
O=C(NCC1CCCO1)c1cc(Br)ccc1Cl (stereo unspecified)	3.4	2.6	0.0	11.6	nt	nt
CC(C)n1c(NCCN2CCOCC2)nc2c(NCc3nc4ccccc4[nH]3)ncnc21	-0.5	-0.7	-0.1	17.6	nt	nt
CCOc1cc(C(=S)N2CCCCC2)ccc1OC(=O)c1cc(OC)c(OC)c(OC)c1	-6.8	0.4	0.1	-4.8	nt	nt
CC(C)(C)SCCNC(=O)c1ccc(Cl)cc1Cl	-6.5	-1.0	-0.1	-74.4	nt	nt
Nc1nc(-c2cccnc2)nn1C(=O)c1ccc([N+](=O)[O-])cc1	55.3*	-1.8	-0.1	5.7	12.3	16.9
COC(=O)c1ccc(CC2(C)C(=O)Nc3ccc(-c4cccnc4)cc32)o1 (stereo unspecified)	17.8	0.5	0.6	13.2	nt	nt
CCc1cc(OCCCN2CCN(CC)CC2)ccc1Cl	67.3*	-0.3	-0.2	6.6	16.4	16.2
O=C(/C=C/c1ccco1)Nc1ccc(S(=O)(=O)N2CCCCCC2)cc1	-5.8	-0.7	-0.2	2.3	nt	nt
COc1ccc(OC)c(CN2CCCC(C(=O)N3CCCCCC3)C2)c1 (stereo unspecified)	93.2*	-0.3	-0.1	7.9	-13.6	-6.2
N#CC1=C(N)Oc2n[nH]c(-c3ccc(Cl)cc3)c2C1c1ccc([N+](=O)[O-])s1 (stereo unspecified)	37.2	-1.5	-0.6	8.5	nt	nt
Oc1c(C(Nc2nccs2)c2cccs2)ccc2cccnc12 (stereo unspecified)	32.7	-2.1	-1.3	25.9	nt	nt
COC1(OC)N=C(N)C2(C#N)C(c3ccc(C)cc3)C12C#N (stereo unspecified)	55.0*	-0.1	-0.1	5.5	-2.3	5.5
CCN1CCN(CC(=O)NCc2ccc(F)cc2)CC1	78.7*	1.8	-0.1	2.6	3.3	14.0
COC(=O)C1=C(C)NC2=C(C(=O)CC(c3cccs3)C2)C1c1cccc(OC)c1 (stereo unspecified)	-3.6	2.7	0.2	22.5	nt	nt
CCCCCC(=O)CC[C@@H]1[C@@H](C/C=C\CCCC(=O)O)[C@@H](O)C[C@@H]1O	56.4*	-2.3	nt	nt	-0.4	12.5
CCN1CCN(C(c2nnnn2CCOC)C(C)C)CC1 (stereo unspecified)	20.0	0.4	-0.1	13.1	nt	nt
COc1ccc(CCNC(C)CC(=O)Nc2ccccc2)cc1 (stereo unspecified)	56.4*	0.1	0.0	1.8	12.4	10.9
COC(=O)c1ccc(/C=N/Nc2ccc(Cl)c(C(=O)O)c2)cc1	6.9	-6.3	-0.1	-51.2	nt	nt
O=C(/C=C/c1ccco1)NC(=S)NNC(=O)c1ccccc1O	61.0*	-0.7	-0.8	58.2*	66.5*	-18.1	AS interf DR=>6.48
Cc1ccc2nc(-c3ccc(NC(=O)CNCC(C)(C)CN(C)C)cc3)sc2c1	51.7*	-0.8	-0.2	2.5	-2.5	7.9
CN(CCc1ccccn1)Cc1cccc([N+](=O)[O-])c1	46.6	-1.3	0.1	-1.2	nt	nt
Cc1ccc(N(CC(=O)NCc2ccccc2C)S(C)(=O)=O)cc1C	7.5	2.2	-0.1	0.7	nt	nt
COc1cc(NC(=O)CN2C(=O)NC3(CCCC3)C2=O)c(C)cc1[N+](=O)[O-]	0.5	-1.1	-0.1	2.3	nt	nt

From PubChem
